Screening data as filed in PubChem.
Rows were chosen to be rich in hits. Some 4% of all compounds tested hit in one or more screens of this group.
MazF activator: MazEF (E. coli) toxin RNase activation; FAM/BHQ RNA-DNA oligo cleavage fluorescence, 5 h; activation, % at 20 µM; 350,000 tested, 0.32% active; in the data active means activation above about 50%
Target sequence (P0AE70 whole entry, looked up): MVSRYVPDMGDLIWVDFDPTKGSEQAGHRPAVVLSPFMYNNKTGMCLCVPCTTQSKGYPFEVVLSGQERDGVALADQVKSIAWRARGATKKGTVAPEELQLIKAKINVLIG
CCHF vOTU inh: blocks the CCHF virus ovarian tumor domain protease; CCHFV vOTU protease, Pep-AMC fluorescence; inhibition, % at 11.5 µM; 370,000 tested, 0.55% active; AID 651958; further: 0% = vehicle wells with enzyme and 100% = no enzyme wells
GDH-TPI counter: GDH-TPI coupled enzyme inhibition counter-screen; 360,000 tested, 1.2% active; inhibition, % at 4.8 µM; GDH-TPI coupled enzyme counterscreen, NADH absorbance;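 further: 0% = DMSO wells and 100% = wells lacking the enzyme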
Mtb betalactam: beta-lactam sensitization of Mtb H37Rv | 330,000 tested, 0.27% active | M. tuberculosis H37Rv growth with meropenem, percent inhibition | inhibition, % at 25 µM; call rule not given here;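 further: growth measured after seven days incubation then overnight dye step; 0% = bacteria only wells and 100% = bacteria with antibiotic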
Mtb FBA inh: Mtb fructose-bisphosphate aldolase inhibition; P9WQA3; purified M. tuberculosis FBA, fluorescence read-out; inhibition, % at 1 µM; 360,000 tested, 2.3% active; AID 588726; in the data active means inhibition above about 27%;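 further: 0% = vehicle and 100% = reference inhibitor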
* marks the source's active call; other numbers are inactive results; nt = not tested or not shown; + = active, no number. Unless noted, no stated cut-off is given here; in the data, active means inhibition above about 30%; inactive means the rest.

SMILES	MazF activator	CCHF vOTU inh	GDH-TPI counter	Mtb betalactam	Mtb FBA inh
COC(=O)[C@H](C(C)C)N1Cc2nnn(CC3CCCCC3)c2-c2cc(F)ccc2S1(=O)=O	nt	6	nt	nt	nt
O=S1(=O)CC2c3ccc(F)cc3CN2CN1Cc1ccccc1 (stereo not given)	nt	-3	nt	nt	nt
CC(C#N)(NC(=O)CN1CCN(S(=O)(=O)c2ccccc2C#N)CC1)C1CC1 (stereo not given)	-5	6	11	-6	2
O=C(OC12CCCN(C1)/C(=C/c1ccc(Cl)cc1)C2)C1CCCC1 (stereo not given)	nt	11	nt	nt	nt
COc1ccc(NC(=O)NNC(=O)c2cc3ccccc3cc2O)cc1	-6	3	8	-13	0
O=C(Cc1ccccc1)N/N=C/c1ccc2c(c1)OCO2	-3	0	13	1	2
O=C(c1cccnc1)c1cc2ccccc2[nH]1	6	4	35*	-4	0
COc1cc(NC(=O)COc2cc(C)cc3oc(=O)c(C)c(C)c23)cc(OC)c1OC	-9	-8	5	4	1
CC(=O)Nc1cccc(NC(=S)Nc2cccc3ccccc23)c1	1	-16	1	9	3
CCOC(=O)c1cnn2c1[nH]c(=O)c1ccccc12	-1	5	9	-2	30*
COC(=O)C(CN)CN1C(=O)c2ccccc2C1=O (stereo not given)	nt	3	nt	nt	nt
CCOC(=O)c1sc(NC(=O)CSc2ncn[nH]2)c(C#N)c1C	4	-6	31*	95	-1
CN(C)S(=O)(=O)c1cccc(NC(=O)COC(=O)/C=C/c2ccc(Br)o2)c1	0	-3	39*	15	0
O=C(NCc1ccccc1)[C@H]1CCCN1C(=O)[C@H]1CCCN1C(=O)c1ccc(F)c(F)c1	nt	-8	nt	nt	nt
Cc1[nH]n(-c2cccc3ccccc23)c(=O)c1C=Nc1ccc2[nH]c(=O)[nH]c2c1	13	15	35*	3	0
O=S1(=O)CC2c3ccccc3CCN2CN1CCc1ccccc1 (stereo not given)	nt	1	nt	nt	nt
O=C(CN1CCN(Cc2ccccc2)CC1)N/N=C\c1ccccc1[N+](=O)[O-]	nt	11	nt	nt	nt
N=c1n(CC(=O)c2ccc([N+](=O)[O-])cc2)c2ccccc2n1Cc1ccc(Cl)cc1	178*	-8	4	2	-5
CCc1c(C)nc2ncnn2c1Nc1ccc(C#N)c(Cl)c1	-1	5	25	-6	3
CCOc1ccc(NC(=O)NCC2CCN(c3ccc(OC)cc3)C2)cc1 (stereo not given)	3	-10	33*	-4	5
O=C(CCl)Nc1ccc(C(=O)NCC2COc3ccccc3O2)cc1 (stereo not given)	nt	2	nt	nt	nt
Cc1cnc(NC(=O)c2cc3ccccc3o2)s1	7	8	0	77	-4
COc1ccc2cc(C(=O)C3CCCN(C(=O)c4cc(=O)n(C)c(=O)n4C)C3)ccc2c1 (stereo not given)	6	-114	12	-4	125*
CN(Cc1ccccc1F)C(=O)CN1CCN(S(=O)(=O)c2ccc3c(c2)OCCCO3)CC1	-2	13	9	3	-4
O=C(OCc1nnc(-c2cccs2)o1)C1=NN(c2ccccc2)C(=O)CC1	0	-12	1	0	2
SMILES	MazF activator	CCHF vOTU inh	GDH-TPI counter	Mtb betalactam	Mtb FBA inh
COc1ccc2cc3cc(C(=O)NCc4cccs4)oc3nc2c1	-1	-170	31*	31	+
CCN(Cc1ccccc1)c1ccc(/C=N/NS(=O)(=O)c2ccc(C)c([N+](=O)[O-])c2)cc1	-11	15	32*	2	-4
O=C(Oc1cc2oc(=O)c3c(c2cc1Cl)CCCC3)c1ccco1	-6	-275	15	36	+
NC(=S)Nc1cccc2cccnc12	1	-6	-3	93	1
CCc1noc(C)c1C(=O)N1CCN(CC(=O)OC)CC1	nt	-4	nt	nt	nt
Cc1cccc(Cn2c(N3CCCCC3C)nc3c2c(=O)[nH]c(=O)n3C)c1 (stereo not given)	3	30*	4	3	0
N=c1c(C(=O)NCc2ccc(F)cc2)cc2c(=O)n3ccccc3nc2n1CC1CCCO1 (stereo not given)	-6	-172	13	-4	+
c1ccc(-c2cnn3c(-c4ccccc4)c(-c4ccccc4)nc3n2)cc1	+	6	3	nt	-3
Cc1cc(NS(=O)(=O)C2CCN(C(=O)Cc3ccc(Cl)c(Cl)c3)CC2)no1	nt	1	nt	nt	nt
COC(=O)c1c2[n+](cc3cc(OC)c(OC)cc13)CCc1cc(OC)c(OC)cc1-2	7	6	43*	0	0
CCOC(=O)c1nnc(-c2cccs2)nc1NC(C)C	5	2	31*	14	-5
